Six1-Eya2 inh: inhibitors of human Six1/Eya2 interaction; 0.56% of 360,000 active; AlphaScreen GST-Six1/His-Eya2 binding, biochemical; hits give low values; activity change, % (no concentration beside the values); in the data active means activity change below about -65%; inconclusive means mostly about -30% to -63%
Target sequence (O00167 whole entry, looked up): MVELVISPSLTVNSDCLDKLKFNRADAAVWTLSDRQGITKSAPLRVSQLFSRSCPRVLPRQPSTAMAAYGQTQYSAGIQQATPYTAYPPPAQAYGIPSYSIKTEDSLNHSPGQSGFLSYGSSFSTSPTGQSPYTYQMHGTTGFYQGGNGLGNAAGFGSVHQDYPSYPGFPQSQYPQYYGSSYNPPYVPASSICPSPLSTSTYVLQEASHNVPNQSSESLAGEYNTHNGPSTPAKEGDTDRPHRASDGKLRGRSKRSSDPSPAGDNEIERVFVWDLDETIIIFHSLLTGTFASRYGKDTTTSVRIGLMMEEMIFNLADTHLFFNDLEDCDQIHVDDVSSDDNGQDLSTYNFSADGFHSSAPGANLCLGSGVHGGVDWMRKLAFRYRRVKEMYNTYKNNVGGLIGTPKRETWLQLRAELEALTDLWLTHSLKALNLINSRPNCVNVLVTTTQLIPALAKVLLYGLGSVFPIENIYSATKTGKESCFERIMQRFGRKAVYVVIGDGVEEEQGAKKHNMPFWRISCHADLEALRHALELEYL
Target sequence (Q15475 whole entry, looked up): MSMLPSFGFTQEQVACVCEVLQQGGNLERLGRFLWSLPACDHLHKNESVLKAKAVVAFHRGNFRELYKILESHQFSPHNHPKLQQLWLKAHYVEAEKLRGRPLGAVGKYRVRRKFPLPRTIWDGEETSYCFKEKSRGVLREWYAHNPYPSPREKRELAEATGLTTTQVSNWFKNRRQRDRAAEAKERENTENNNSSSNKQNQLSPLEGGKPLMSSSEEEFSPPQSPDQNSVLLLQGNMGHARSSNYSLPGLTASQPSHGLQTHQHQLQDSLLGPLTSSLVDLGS
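AlphaScreen with GST-Six1 and His-Eya2 (5X mix: 250 nM and 500 nM), glutathione donor and nickel acceptor beads; buffer 50 mM Tris pH 8.0, 300 mM NaCl, 1 mM TCEP; 1 h at 37 C in the dark.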
RORg inh: inhibitors of mouse ROR gamma transcriptional activity. 5.4% of 310,000 active. Potency, µM (top dose mostly 53.6 µM), hits mostly inhibitors. Drosophila S2 Gal4-RORgamma UAS-luciferase reporter, 20 h. P51450; further: nearly all actives have a fitted effect of over 60% in size
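Luminescence from a UAS-regulated Photinus luciferase reporter in stably transfected Drosophila Schneider cells is measured; decreased signal marks ROR gamma inhibition. Fusion expression is induced by 700 uM copper sulfate for 20 hr.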
MBNL1-CUG inh: inhibitors of human MBNL1 binding to CUG repeat RNA | 0.036% of 280,000 active | Potency, µM (titrated, usually from 57.5 µM), usual class: inhibitors | TR-FRET MBNL1-His/biotin-(CUG)12 binding, 665/545 ratio | Q9NR56; active means well fitted inhibition curve with a large enough effect in the signal ratio, with a control signal flat, not every such curve was filed as active; inconclusive means small, poorly fitted or top-dose-only effect, or effect the other way, or a change in a side signal; inactive means no such curve, though single readings can be large or run the other way; the % refers to the signal ratio
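Ratiometric TR-FRET (665 over 545 nm, excitation 340 nm) tracks disruption of MBNL1-His/biotin-(CUG)12 complex after 60 min at room temperature, with compounds at 92 nM to 58 uM final.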
Gal4-VP16 FLuc: counter-screen for ROR gamma inhibitors: Gal4-VP16 reporter. Potency, µM (titrated, usually from 53.6 µM), most hits filed as inhibitors. 3.5% of 310,000 active. Drosophila S2 Gal4-VP16 UAS-luciferase, luminescence, 20 h;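 further: Gal4-VP16 expression switched on by copper sulfate through the metallothionein promoter; nearly all actives have a fitted effect of over 50% in size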
CtBP-E1A blk: blocks the CtBP interaction with E1A | AID 651724 | activity change, % (concentration not given with the values) | 0.49% of 340,000 active | AlphaScreen GST-E1A/His-CtBP binding, 1536-well; hits give low values; in the data active means activity change below about -65%; inconclusive means mostly about -30% to -63%
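Steps: dispense buffer (Tris pH 8.0, NaCl 300 mM, TCEP 1 mM, BSA, Tween 20); add 5X protein mix (GST-E1A, His-CtBP, 125 nM each); pin 23 nL compound; 2 h at 37 °C, dark; add 5X beads (50 ug/mL); 1 h; read.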
CBFb RUNX1 block: blocks binding between human CBF-beta and RUNX1. AlphaScreen CBFb-His/RUNX1-biotin binding, biochemical. Potency, µM (highest dose often 59.8 µM), usual class: inhibitors. 230,000 tested, under 10 active. AID 1477
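Compounds were screened at multiple concentrations against a preformed CBF-beta(His)/RUNX1(biotin) complex (30 nM of each) for 15 min at room temperature, followed by 90 min with nickel and streptavidin beads and AlphaScreen reading.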
Hits are given with their value. This is a sample that favours compounds with a hit; in the whole collection about 5.5% have one here. Unless noted, the call rests on the fitted dose curve; in most records, active means well fitted curve in the direction sought with a large enough effect; inconclusive means small, poorly fitted or top-dose-only effect, or another doubt; inactive means no such curve, though single readings can be large; an effect the other way counts as inactive or inconclusive.

For c1ccc(-n2nnnc2Sc2ncnc3sc4c(c23)CCCC4)cc1 the results were Six1-Eya2 inh inactive, RORg inh inconclusive, MBNL1-CUG inh inactive, Gal4-VP16 FLuc inconclusive, CtBP-E1A blk inactive and CBFb RUNX1 block inactive.
`S=c1[nH]nc(-c2ccc(Cl)cc2)n1CCCN1CCOCC1` gave Six1-Eya2 inh inactive, RORg inh 10µM, MBNL1-CUG inh inactive, Gal4-VP16 FLuc inactive and CBFb RUNX1 block inactive.
`CSCC[C@H](CO)NC(=O)[C@H]1O[C@@H](n2cnc3c(N)ncnc32)[C@H](O)[C@@H]1O` gave Six1-Eya2 inh inactive and CtBP-E1A blk inactive.
C[C@H](CO)N1C[C@H](C)[C@H](CN(C)Cc2ccc(C(=O)O)cc2)OCc2ccccc2-c2c(n(C)c3ccccc23)C1=O was read as Six1-Eya2 inh inactive and CtBP-E1A blk inactive.
O=C(/C=C/Nc1cccc(O)c1)c1ccccc1 was read as Six1-Eya2 inh inactive, RORg inh 5µM, MBNL1-CUG inh inconclusive, Gal4-VP16 FLuc 6.3µM, CtBP-E1A blk inactive and CBFb RUNX1 block inactive.
Screening Cn1c(-c2cnn(-c3ccccc3)c2N)n[nH]c1=S returned Six1-Eya2 inh inactive, RORg inh inactive, MBNL1-CUG inh inactive, Gal4-VP16 FLuc inactive and CBFb RUNX1 block inactive.
For C=CCNC(=S)N/N=C(\C)c1ccccn1 the results were Six1-Eya2 inh -89, RORg inh 0.028µM, MBNL1-CUG inh inactive, Gal4-VP16 FLuc 0.11µM, CtBP-E1A blk -97 and CBFb RUNX1 block inconclusive.
O=C(O)CNC(=O)CC1S/C(=N/N=C2/NC(=O)CS2)NC1=O (configuration not stated) was read as Six1-Eya2 inh -67, RORg inh inactive, MBNL1-CUG inh inactive, Gal4-VP16 FLuc inactive, CtBP-E1A blk inconclusive and CBFb RUNX1 block inconclusive.
Screening C=CCCN(Cc1ccc(OC)cc1)S(=O)(=O)c1ccccc1Br returned RORg inh inactive, Gal4-VP16 FLuc inactive and CBFb RUNX1 block inconclusive.
CCOC(=O)C1=CCC(c2cccc3ccccc23)N(S(=O)(=O)c2ccc(C)cc2)C1 (configuration not stated) was read as Six1-Eya2 inh inactive and CtBP-E1A blk inactive.
For CCCNC(=O)COc1ccccc1[N+](=O)[O-] the results were Six1-Eya2 inh inactive, RORg inh inactive, MBNL1-CUG inh inactive, Gal4-VP16 FLuc inconclusive, CtBP-E1A blk inactive and CBFb RUNX1 block inactive.
Screening CNC(=S)NNC(=O)CCn1nc(C)c(Br)c1C returned Six1-Eya2 inh inactive, RORg inh 0.631µM, MBNL1-CUG inh inactive, Gal4-VP16 FLuc 3.98µM, CtBP-E1A blk inactive and CBFb RUNX1 block inactive.
Screening COc1ccc2nc(C)cc(N/N=C/c3ccc(F)cc3)c2c1 returned Six1-Eya2 inh inactive, RORg inh 4µM, MBNL1-CUG inh inactive, Gal4-VP16 FLuc 5µM and CtBP-E1A blk inactive.
Screening CC1=CC(C)(C)NC(=S)N1c1ccc(Cl)cc1 returned Six1-Eya2 inh inactive and CtBP-E1A blk inactive.
Cc1ccc(NC(=S)NC2CCN(Cc3ccccc3)CC2)cc1 was read as Six1-Eya2 inh inactive, RORg inh 13µM, Gal4-VP16 FLuc inconclusive, CtBP-E1A blk inactive and CBFb RUNX1 block inactive.
O=C(NC1CCCCC1)C1c2ccccc2OCC(=O)N1CCCN1CCOCC1 (configuration not stated) was read as Six1-Eya2 inh inactive and CtBP-E1A blk inactive.
Screening CC[C@H]1[C@@H]2C=C[C@@H]3[C@H]4C/C=C\C(=O)NCCC[C@@H]5NC(=O)C(=C5O)C(=O)CC[C@@H]4C[C@@H]3[C@H]2C[C@H]1C returned RORg inh 2.2µM, Gal4-VP16 FLuc inactive and CBFb RUNX1 block inactive.
`O=C(/C=C/c1ccccc1[N+](=O)[O-])Nc1ccccc1` gave Six1-Eya2 inh inactive, RORg inh inactive, MBNL1-CUG inh inconclusive, Gal4-VP16 FLuc inactive and CBFb RUNX1 block inactive.
CC1CC(C)C(=NNC(N)=O)C(C(O)CC2CCC(=O)NC2=O)C1 (configuration not stated) was read as Six1-Eya2 inh inactive and CtBP-E1A blk inactive.
For CC(=O)/C(=N\Nc1ccc(Cl)cc1Cl)Sc1nnc(-c2ccccc2)n1-c1ccccc1 the results were Six1-Eya2 inh inactive, RORg inh inactive, MBNL1-CUG inh inactive, Gal4-VP16 FLuc inactive, CtBP-E1A blk inactive and CBFb RUNX1 block inactive.
CCOc1ccc(S(=O)(=O)Nc2ccccc2C(=O)N/N=C/c2c(OC)ccc3ccccc23)cc1 was read as Six1-Eya2 inh inactive, RORg inh 6.31µM, MBNL1-CUG inh inactive, Gal4-VP16 FLuc 5.62µM, CtBP-E1A blk inactive and CBFb RUNX1 block inactive.
`CCC(=O)Nc1cnc(NC(=O)c2cccc(F)c2)cc1C` gave Six1-Eya2 inh inactive, RORg inh inconclusive, MBNL1-CUG inh inactive, Gal4-VP16 FLuc inconclusive, CtBP-E1A blk inactive and CBFb RUNX1 block inactive.
Cc1ccc(NNC(=O)c2cc(C(C)(C)C)nn2Cc2ccccc2)cc1 was read as Six1-Eya2 inh inactive, RORg inh inconclusive, Gal4-VP16 FLuc 18µM, CtBP-E1A blk inactive and CBFb RUNX1 block inactive.
Cc1ccc(NC(=O)c2ccc(COc3ccc4c(c3)CCC4)cc2)c(C)c1 was read as Six1-Eya2 inh inactive, RORg inh 2.2µM, MBNL1-CUG inh inactive, Gal4-VP16 FLuc 8.9µM, CtBP-E1A blk inactive and CBFb RUNX1 block inactive.
Screening COC(=O)N/N=C/c1cccc(OC(=O)c2ccc3c(c2)OCO3)c1 returned Six1-Eya2 inh inactive, RORg inh inactive, Gal4-VP16 FLuc inactive, CtBP-E1A blk inactive and CBFb RUNX1 block inactive.
For Cc1ccc(CCC(=O)Nc2nccs2)o1 the results were Six1-Eya2 inh inactive, RORg inh inactive, MBNL1-CUG inh inactive, Gal4-VP16 FLuc 28µM, CtBP-E1A blk inactive and CBFb RUNX1 block inactive.
`COc1ccc(CNC(=S)Nc2cccc(F)c2)cc1` gave Six1-Eya2 inh inactive, RORg inh 10µM, MBNL1-CUG inh inactive, Gal4-VP16 FLuc 6.31µM and CtBP-E1A blk inactive.
Screening CCC1=NN(C(=O)CCc2ccccc2O)C(O)(C(F)(F)F)C1 (configuration not stated) returned Six1-Eya2 inh inactive, RORg inh 10µM, MBNL1-CUG inh inactive, Gal4-VP16 FLuc inconclusive, CtBP-E1A blk inactive and CBFb RUNX1 block inactive.
`CC1=CC(C)(C)N2C(=O)C3(SCC(=O)N3c3ccc(F)cc3)c3cc(C)cc1c32` (configuration not stated) gave Six1-Eya2 inh inactive, RORg inh 16µM, MBNL1-CUG inh inactive, Gal4-VP16 FLuc inactive, CtBP-E1A blk inactive and CBFb RUNX1 block inactive.
Cn1c(-c2sccc2OCc2ccccc2)n[nH]c1=S was read as Six1-Eya2 inh inactive, RORg inh inactive, MBNL1-CUG inh inactive, Gal4-VP16 FLuc inactive, CtBP-E1A blk inactive and CBFb RUNX1 block inactive.
For CC(C)C[C@H](NC(=O)c1nc[nH]c1C(=O)N1CCN(c2ccccc2)CC1)C(=O)OCc1ccccc1 the results were Six1-Eya2 inh inactive, RORg inh 5.01µM, MBNL1-CUG inh inactive, Gal4-VP16 FLuc inconclusive, CtBP-E1A blk inconclusive and CBFb RUNX1 block inactive.

From PubChem BioAssay
